High-throughput results from PubChem.
Most compounds without a hit are left out; they make up all but 3.5% or so of the library.
FBW7 act: human FBW7 E3 ligase activation, primary screen; Q969H0; AlphaScreen FBW7–phospho-cyclin E peptide binding, activator screen; normalized activity (activation), % at 26.1 µM; actives 0.13% (n = 650,000); AID 1259310; in the data active means normalized activity above about 1.9%;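 further: purified mutant Fbw7 with reduced substrate affinity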
MITF primary: inhibitors of human MITF; O75030; inhibition, % at 2.6 µM; AlphaScreen MITF homodimerization, bead proximity signal; actives 0.91% (n = 650,000); in the data active means inhibition above about 50%;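 further: 0% = vehicle wells with protein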
TEAD-YAP inh: TEAD-YAP interaction inhibition. HEK-TIYL cells, TEAD-Gal4/YAP UAS-luciferase luminescence. inhibition, % at 9.12 µM. actives 1.4% (n = 640,000); in the data active means inhibition above about 32%;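 further: 0% = median of test compound wells and 100% = reference inhibitor wells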
GPR151 ag: activates the human receptor GPR151. Q8TDV0. PathHunter beta-arrestin GPR151 cells, luminescence. activation, % at 11.2 µM. actives 1% (n = 650,000). AID 1508602; in the data active means activation above about 4.9%;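 further: 0% = median of compound wells and 100% = cells with positive control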
The depositor's hits bear a star.

SMILES	FBW7 act	MITF primary	TEAD-YAP inh	GPR151 ag
O=[N+]([O-])c1nn(-c2ccc(Cl)cc2)n(O)c1=Nc1ccccc1F	0	0	38*	-1
CCOc1ccc(Nc2nc(-c3c(C)nc4ncccn34)cs2)cc1	0	-6	58*	1
N#C/C(=C\c1ccc(O)c(O)c1)C(=O)c1ccc(O)c(O)c1	0	86*	5	0
O=C1NC(=S)S/C1=C\c1ccc(I)o1	0	48	-1	-1
Oc1ccc(-c2cnc(-c3ccc(O)cc3)nc2)cc1	0	4	95*	-2
COc1cc(C2C=C(c3ccc(C)cc3)Nc3ncnn32)cc(OC)c1OC (stereo not given)	0	8	62*	-2
COc1ccc(C(=O)N2CCN(Cc3ccc(SC)cc3)CC2)cc1OC	0	45	45*	-1
Cc1ccc(S(=O)(=O)Nc2ccccc2C(=O)Nc2nc3c(Cl)cccc3s2)cc1	0	-9	33*	0
COc1ccc(CCNc2ncnc3sc(C)cc23)cc1OC	0	-10	61*	3
CC1=CN2C(=N)/C(=C/c3cc(C)n(-c4ccccc4F)c3C)C(=O)N=C2S1	0	6	-21	1
COc1cccc(-c2nnc3sc(CN4CCc5ccccc5C4)cn23)c1	0	3	49*	1
CC(C)COc1ccc(C(=O)NCCCCCC(=O)O)cc1	0	-9	47*	1
O=C(c1cccc(I)c1)N1CCCc2ccccc21	2.3*	10	-8	-1
Cc1ccc(Oc2ccc(NC(=O)c3ccncc3)cc2)cc1C	0	7	36*	0
Cc1cccc2cc(CN(C(=O)Nc3ccccc3)C3CCCC3)c3nnnn3c12	0	-3	-14	1
COc1ccccc1NC(=O)C1=C(C)NC(SCC(=O)Nc2ccc(C)cc2C)=C(C#N)C1c1ccc(C)o1 (stereo not given)	0	10	11	1
CC(C)(C)c1ccccc1OCC(=O)Nc1cccc2ccccc12	0	-1	0	1
CCOC(=O)NC12CC3CC(C1)CC(C(F)(F)F)(C3)C2	0	-1	4	0
Brc1ccc(C2N(c3ccccc3)CCN2c2ccccc2)s1	0	0	-17	0
CC1(Cc2ccc(S(C)(=O)=O)cc2)C(=O)Nc2ccc(-c3cccnc3)cc21 (stereo not given)	1	45	19	0
Cc1ncn(-c2ccc(Nc3ncc4cccc(-c5cccc(F)c5)c4n3)cc2)n1	0	12	0	-1
CCn1c2ccccc2c2cc(CN3CCCN(C)CC3)ccc21	0	40	-7	0
NC(=S)NNC(=O)C1CC(=O)OC12CCCCC2 (stereo not given)	-1	-11	0	1
CCOc1ccc2ncc(C#N)c(Nc3cc(OC)cc(OC)c3)c2c1	0	-10	45*	0
CCCC[n+]1ccc(/C=C2\C=Cc3ccccc3N2CC)c2cc(C)ccc21	-1	72*	92*	1
SMILES	FBW7 act	MITF primary	TEAD-YAP inh	GPR151 ag
CC(C)c1ccc(OCC(=O)Nc2ccccc2Cl)cc1	0	-12	-28	0
C=CCNCCOc1cc(C)cc(C(C)C)c1	0	-19	-13	-1
CCC(C(=O)NCc1ccccc1F)n1nc(C)n2c(cc3occc32)c1=O (stereo not given)	0	19	1	0
O=C1OC(Nc2nc3ccccc3s2)c2ccccc21 (stereo not given)	2.0*	10	-4	-1
COc1ccc(-n2c(C)c(C(C)=O)c3cc(OC(=O)c4ccc(C)cc4)ccc32)cc1	1	-5	48*	0
COCCNC(=O)c1cccc(OC2CCN(Cc3ccc(F)c(OC)c3)CC2)c1	0	15	1	0
O=C1C(NC2CCCC2)=C(N2CCOCC2)C(=O)c2ccccc21	0	27	79*	-3
CC(C)C(=O)NC(c1ccc(Cl)cc1)c1ccc2cccnc2c1O (stereo not given)	-2	12	85*	1
CCOc1cc(C2C(C(=O)OC)=CN(Cc3ccc(Cl)cc3)C=C2C(=O)OC)ccc1O	0	-2	-4	-1
CCOC(=O)c1sc(C)c(C(=O)NC2CCCCC2)c1N	0	12	-23	-2
COc1cc(/C=C/C(=O)Nc2ccc(S(=O)(=O)N3CCCCC3c3cccnc3)cc2)cc(OC)c1OC (stereo not given)	0	14	56*	1
C=CCn1c(=O)/c(=C\C=C2\C=CN(CC)c3ccccc32)s/c1=C\c1sc(-c2ccccc2)c(-c2ccccc2)[n+]1CC	0	-45	2	0
O=C(COc1ccc(Cl)cc1)NC(=O)NCc1ccco1	0	-17	8	-1
